In the library only some 6.3% were active in any assay of this set; here they are far more common.
TGFb SMAD3 inh = TGF-b pathway inhibition | AID 588855 | hit rate 1.2% among 410,000 | HepG2 CAGA-GFP TGF-b/SMAD3 reporter, GFP fluorescence, 18 h; TGF-beta stimulated, 500 pg/mL final | Potency, µM (doses to about 46.1 µM), inactives show at the top dose activity, negative = inhibition, usual class: inhibitors; note: % is set by controls: 0 for no effect and ±100 for the full control effect; nearly all actives have a fitted effect of over 65% in size
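Using HEPG2 CAGA-GFP reporter cells at 1000 cells/well, we pinned test compounds, stimulated with recombinant TGF-beta (500 pg/mL final) and measured total well GFP after 18 h.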
HepG2 viability = HepG2 cytotoxicity, counter-screen for TGF-b inhibitors; HepG2 CAGA-GFP viability, ATP luminescence, 18 h; Potency, µM (top dose mostly 46.1 µM), for inactives: at the top dose activity change, negative = cytotoxicity, most hits filed as cytotoxic; hit rate 0.76% among 410,000
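CellTiter-Glo luminescence gave cytotoxicity after 18 hours at 37 degrees C. The cells were HepG2 CAGA-GFP in 1% FBS DMEM, stimulated with 500 pg/mL TGF-beta after compound addition. %Activity was normalised to no-cell wells (complete cell-killing) and DMSO (no toxicity), and curves were fitted and classified.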
ATXN2 expr inh = ATXN2 expression inhibition | HEK-293 ATXN2-luciferase reporter, luminescence, 24 h | Potency, µM (top dose mostly 57 µM), without a hit: at the highest dose activity change, negative = inhibition, actives largely listed as inhibitors | hit rate 0.72% among 360,000 | AID 1745845; note: % is set by controls: 0 for no effect and ±100 for the full control effect; nearly all actives have a fitted effect of over 55% in size
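qHTS (up to 57 uM final) was run with 24 h compound exposure of reporter cells at 37 °C. Each well was multiplexed: SteadyGlo luminescence measured ATXN2-luciferase expression after a fluorogenic Gly-Phe-AFC viability readout (25 uM final).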
VP16 counter = counter-screen for ROR gamma inhibitors: Gal4-VP16 reporter; Drosophila S2 Gal4-VP16 UAS-luciferase, luminescence, 20 h; Potency, µM (top dose mostly 53.6 µM), inactives show at the highest dose activity, negative = inhibition, hits mostly inhibitors; hit rate 3.5% among 310,000;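 note: Gal4-VP16 expression switched on by copper sulfate through the metallothionein promoter; % is set by controls: 0 for no effect and ±100 for the full control effect; nearly all actives have a fitted effect of over 50% in size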
RORgamma inh = inhibitors of mouse ROR gamma transcriptional activity | P51450 | Drosophila S2 Gal4-RORgamma UAS-luciferase reporter, 20 h | Potency, µM (titrated, usually from 53.6 µM), inactives show top-dose activity change, negative = inhibition, hits mostly inhibitors | hit rate 5.4% among 310,000; note: % is set by controls: 0 for no effect and ±100 for the full control effect; nearly all actives have a fitted effect of over 60% in size
Target sequence (P51450 whole entry, looked up, the tested form may be a part): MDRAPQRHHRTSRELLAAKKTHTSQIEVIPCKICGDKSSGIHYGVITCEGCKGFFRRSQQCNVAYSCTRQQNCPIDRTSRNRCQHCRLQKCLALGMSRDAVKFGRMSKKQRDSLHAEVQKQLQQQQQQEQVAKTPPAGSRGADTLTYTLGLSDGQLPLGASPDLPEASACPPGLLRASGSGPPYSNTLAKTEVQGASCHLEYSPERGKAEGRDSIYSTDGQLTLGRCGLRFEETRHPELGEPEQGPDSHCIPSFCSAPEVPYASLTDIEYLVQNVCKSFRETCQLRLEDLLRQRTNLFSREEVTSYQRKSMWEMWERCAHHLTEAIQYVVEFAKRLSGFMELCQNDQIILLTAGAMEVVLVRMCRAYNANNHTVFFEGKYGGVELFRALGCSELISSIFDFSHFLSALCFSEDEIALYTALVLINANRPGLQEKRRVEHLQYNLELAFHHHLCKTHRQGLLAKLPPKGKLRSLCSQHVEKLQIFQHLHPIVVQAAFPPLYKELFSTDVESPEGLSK
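Drosophila Schneider cells stably carrying a metallothionein-driven Gal4 DBD–ROR gamma fusion and a UAS-Photinus luciferase reporter were exposed to compound for 1 hr, then induced with copper sulfate (700 uM final) for 20 hr at ambient temperature before luminescence reading.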
S2 tox = reduces viability in counter-screen for ATXN expression inhibitors. S2 cells (HEK-293 line with an ATXN2-luciferase reporter) viability, CellTiter-Fluor protease fluorescence, 24 h. Potency, µM (series often up to 56.7 µM), actives largely listed as cytotoxic. hit rate 0.49% among 400,000. AID 651635; note: nearly all actives have a fitted effect of over 40% in size
Starred values were filed as active, the others as inactive; i = inactive; ? = inconclusive; · = no result shown; [ ] = remark or other dose. Calls come from the whole dose curve; as a rule, active = well fitted curve in the direction sought with a large enough effect; inconclusive = small, poorly fitted or top-dose-only effect, or another doubt; inactive = no such curve, though single readings can be large; an effect the other way counts as inactive or inconclusive. Potency is the fitted concentration of half-maximal effect.

SMILES	TGFb SMAD3 inh	HepG2 viability	ATXN2 expr inh	VP16 counter	RORgamma inh	S2 tox
O=C(N/N=C/c1ccc(-c2cccc([N+](=O)[O-])c2)o1)c1cccs1	2.3%	-2.2%	9.3%	?	10µM*	i
CCOC(=O)C1=C(Nc2ccc(OC)cc2)C(N)=NC1=N	-21.9%	0.2%	·	·	·	i
S=C(NCC1CCCO1)Nc1ccccc1Cl (stereo not drawn)	?	-0.2%	-0.1%	15.8%	?	i
Cc1ccc(-c2nc(CSCC(=O)Nc3cc(C)on3)c(C)o2)cc1	11.7%	0.7%	-8.7%	6.31µM*	?	i
CCn1c(COc2ccc(Cl)cc2)nnc1SCc1nc2ccccc2[nH]1	-16.0%	-20.5%	-13.6%	?	11.2µM*	i
CN(C)c1ccc(C(=S)Nc2ccccc2)cc1	-1.4%	10.2%	20.2%	?	12.6µM*	i
CS(=O)(=O)N(CC(=O)N1CCN(Cc2ccc3c(c2)OCO3)CC1)Cc1ccc(Cl)cc1	-10.1%	1.5%	-26.0%	10µM*	-20.0%	?
O=C(CSc1nnc(SCc2ccccc2)s1)NNC(=S)Nc1ccccc1	0.0%	3.5%	-7.4%	12.6µM*	14.1µM*	i
Cc1ccc2c(C)c(C(=O)N(Cc3ccccc3)C3CCS(=O)(=O)C3)oc2c1 (stereo not drawn)	9.4%	-3.5%	-9.3%	3.9%	12.7%	i
COc1ccc(CC(=O)NNc2ncnc3c2cnn3-c2ccc(C)cc2)cc1OC	0.0%	4.2%	3.3%	?	6.31µM*	i
O=S(=O)(c1ccc(Cl)cc1)c1nnn2c1nc(N1CCCCC1)c1sccc12	14.9%	-8.2%	·	·	·	·
O=C(c1ccc(C(F)(F)F)cc1)N1CCC(=O)N([C@H](COCc2ccc(Cl)cc2)Cc2ccccc2)CC1	·	·	?	-24.7%[40.7 µM]	1.0%[40.7 µM]	?
Nc1nc(N)c2c(ccc3nccc32)[nH]1	?	1.26µM*	·	-6.3%	-14.8%	?
CC(C)CCNC(=S)NC1CCCC1	-8.5%	6.7%	-1.6%	?	2.82µM*	i
Cn1ccc(C(=O)NCC2CCC3(CCN(Cc4cc(F)cc(F)c4)CC3)O2)n1 (stereo not drawn)	·	·	·	·	·	i
CCOC(=O)Nc1cc(OC)cc2ccc(C)nc12	5.8%	-76.9%	·	·	·	i
CNCC(=O)c1c[nH]c2ccccc12	-10.8%	-11.2%	·	·	·	·
COc1cc(-c2c(OC)cccc2OC)cc2c1OCCN(Cc1cn[nH]c1-c1ccc(Cl)cc1)C2	·	·	·	·	·	i
N#Cc1cccc(-c2nc(NCCN3CCOCC3)c3ccccc3n2)c1	·	·	·	-14.9%	-19.4%	·
COc1ccc(OCCn2c(NC(=O)c3ccco3)nc3ccccc32)cc1	0.0%	-32.4%	-11.4%	2.82µM*	2.24µM*	i
CC1(O)C(=O)C=C2C=C(c3ccc(C#N)cc3)OC=C2C1=O (stereo not drawn)	·	·	·	-19.9%	0.1%	·
C[C@H](CO)N1C[C@H](C)[C@@H](CN(C)C(=O)OCc2ccccc2)OCc2cn(nn2)CCCC1=O	-0.7%	-4.1%	1.3%	·	·	i
O=C(NC(=S)NC1CCCCC1)c1ccccc1[N+](=O)[O-]	?	-2.4%	7.5%	5.62µM*	5.01µM*	i
Cc1cc(C)n(-c2nnc(NC(C)(C)C)nn2)n1	9.7%	-17.1%	61.2%	-3.7%	-6.9%	i
COCC1CCCN(Cc2ccc3c(c2)CN(C(=O)c2ccc(-c4ccc(C)o4)cc2)CCO3)C1 (stereo not drawn)	·	·	·	·	·	i
SMILES	TGFb SMAD3 inh	HepG2 viability	ATXN2 expr inh	VP16 counter	RORgamma inh	S2 tox
CCCCCC/C(C)=C1/SC(=S)NC1=O	?	-29.2%	-2.2%	-18.7%	15.8µM*	i
Cc1cc2ccccc2c[n+]1C1CCCCC1	?	-35.4%	·	·	·	·
Cc1ccc(/C=N/n2cc(-c3ccccc3)[nH]c2=S)s1	-12.5%	-18.8%	9.2%	5.01µM*	0.447µM*	i
C#CC[N+](C)(C)CCCCCCCCCCCC	?	-88.8%	?	11.2µM*	?	i
Cc1cnc(-n2ncc(C(=O)NCC(C)(C)N3CCOCC3)c2C)nc1-c1cccs1	·	·	·	·	·	i
CCN(C1CCCCC1)S(=O)(=O)c1ccc(S(=O)(=O)NCc2ccncc2)cc1	?	-18.6%	-35.2%	17.8µM*	-0.9%	i
COc1ccc(Cn2c(=O)c3cccnc3n(Cc3cccc(F)c3)c2=O)cc1	-30.2%	-32.4%	-6.1%	·	·	i
Cc1cc2ccccc2n2c(SCC(=O)N3CCc4ccccc4C3)nnc12	17.4%	-12.6%	11.9%	17.8µM*	?	i
S=c1[nH]nc(COc2ccccc2)n1/N=C/C=C/c1ccccc1	-12.7%	15.2%	-3.4%	4.47µM*	?	i
CN(C)CCCn1c(=O)n(Cc2ccco2)c(=O)c2c3c(sc21)CCCCC3	?	12.6µM*	-17.2%	-4.1%	-7.1%	i
O=C(c1ccccc1)c1nc[nH]c1C(=O)Nc1ccccn1	-17.2%	1.0%	5.1%	17.8µM*	12.6µM*	i
CN(C)c1ccc(CN(Cc2ccco2)C(=O)c2ccc(C(C)(C)C)cc2)cc1	·	-61.5%	·	·	·	·
Cc1cccc(CNc2ncncc2-c2ccccc2C)c1	·	·	·	-4.3%	-9.2%	·
COC(=O)[C@@H]1CCCN1C(=O)c1c(OC)cc(=O)n2c1CCN(Cc1c(C)[nH]c3ccccc13)CC2	·	·	·	·	·	i
CCCCn1c(NC(=S)Nc2ccccc2)nc2ccccc21	12.6µM*	-19.5%	-14.3%	1.41µM*	1µM*	i
CN(C)c1ccc(Nc2nc(N)c3ccccc3n2)cc1	-1.9%	12.6µM*	5.01µM*	3.55µM*	?	i
CCc1nnc(NC(=O)c2cc(-c3ccncc3)nc3ccccc23)s1	1.5%	-1.4%	-0.7%	-1.4%	-4.2%	i
CCOc1ccc(C(C)=O)cc1COC(=O)CCc1cc(OC)c(OC)c(OC)c1	-4.5%	-1.7%	-11.2%	5.2%	?	i
CC(=O)n1cc(N(C(=O)CCl)c2ccc(C)cc2)c2ccccc21	5.62µM*	5.01µM*	8.91µM*	?	11.2µM*	10µM*
CCCCN1CC(c2nc3ccccc3n2CCCCOc2cc(C)ccc2C)CC1=O (stereo not drawn)	?	-91.7%	?	·	·	?
